Experimental findings from ChEMBL document CHEMBL1201862, “PubChem BioAssay data set” (2004) are described below.

The assay in a line: A High Throughput Confirmatory Assay used to Identify Novel Compounds that Inhibit Mycobacterium Tuberculosis in the absence of Glycerol using Purified and Synthesized Compounds (4). The format is functional.

Molecules are shown by their SMILES. Potency and affinity values are given separately. Bounds are passed on as bounds.

Take `Cc1cc(Br)ccc1NC(=O)c1cnc(N2CCN(c3ccccn3)CC2)c2ccccc12`: the IC90 (commonly the point of the concentration-response curve where the effect stands at 90%) was > 51.1 µM (active).
